DT40 TDP1 CPT – DT40-hTDP1 cell growth loss with CPT; chicken DT40 Tdp1-/-;hTDP1 cells + 20 nM CPT, ATP luminescence, 48 h; Potency, µM (doses to about 46.2 µM), most hits filed as inhibitors; actives 12% (n = 420,000); further: nearly all actives have a fitted effect of over 55% in size
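Chicken DT40 Tdp1-/- cells complemented with human TDP1, 400 cells/well, exposed to compounds plus 20 nM camptothecin for at least 48 h at 37 C; viability read as ATP content by CellTiter-Glo luminescence.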
VP16 counter – Gal4-VP16 reporter inhibition counter-screen; AID 2546; Potency, µM (top dose mostly 53.6 µM), most hits filed as inhibitors; actives 3.5% (n = 310,000); Drosophila S2 Gal4-VP16 UAS-luciferase, luminescence, 20 h;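 further: Gal4-VP16 expression switched on by copper sulfate through the metallothionein promoter; nearly all actives have a fitted effect of over 50% in size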
RORgamma inh – inhibitors of mouse ROR gamma transcriptional activity | actives 5.4% (n = 310,000) | Drosophila S2 Gal4-RORgamma UAS-luciferase reporter, 20 h | P51450 | Potency, µM (series often up to 53.6 µM), actives largely listed as inhibitors; further: nearly all actives have a fitted effect of over 60% in size
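Drosophila Schneider cells stably carrying a metallothionein-driven Gal4 DBD–ROR gamma fusion and a UAS-Photinus luciferase reporter were exposed to compound for 1 hr, then induced with copper sulfate (700 uM final) for 20 hr at ambient temperature before luminescence reading.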
ELG1 repair inh – inhibitors of ELG1-dependent DNA repair in HEK293T cells | Potency, µM (doses to about 46.1 µM), usual class: inhibitors | HEK293T ELG1-luciferase reporter, luminescence, 16 h; DNA damage induced by 5-fluorouridine | actives 2.3% (n = 330,000); further: nearly all actives have a fitted effect of over 55% in size
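DMSO vehicle served as the neutral condition. Each well held 2,000 cells given 5-fluorouridine plus compound; after 16 hr at 37 °C/5% CO2, ONE-Glo was added and luciferase measured 30 min later.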
ALOX12 inh – inhibitors of human 12S-lipoxygenase ALOX12; P18054; purified 12hLO, xylenol orange hydroperoxide absorbance; Potency, µM (titrated, usually from 108 µM), hits mostly inhibitors; actives 1.1% (n = 580,000)
Target sequence (P18054 whole entry, looked up): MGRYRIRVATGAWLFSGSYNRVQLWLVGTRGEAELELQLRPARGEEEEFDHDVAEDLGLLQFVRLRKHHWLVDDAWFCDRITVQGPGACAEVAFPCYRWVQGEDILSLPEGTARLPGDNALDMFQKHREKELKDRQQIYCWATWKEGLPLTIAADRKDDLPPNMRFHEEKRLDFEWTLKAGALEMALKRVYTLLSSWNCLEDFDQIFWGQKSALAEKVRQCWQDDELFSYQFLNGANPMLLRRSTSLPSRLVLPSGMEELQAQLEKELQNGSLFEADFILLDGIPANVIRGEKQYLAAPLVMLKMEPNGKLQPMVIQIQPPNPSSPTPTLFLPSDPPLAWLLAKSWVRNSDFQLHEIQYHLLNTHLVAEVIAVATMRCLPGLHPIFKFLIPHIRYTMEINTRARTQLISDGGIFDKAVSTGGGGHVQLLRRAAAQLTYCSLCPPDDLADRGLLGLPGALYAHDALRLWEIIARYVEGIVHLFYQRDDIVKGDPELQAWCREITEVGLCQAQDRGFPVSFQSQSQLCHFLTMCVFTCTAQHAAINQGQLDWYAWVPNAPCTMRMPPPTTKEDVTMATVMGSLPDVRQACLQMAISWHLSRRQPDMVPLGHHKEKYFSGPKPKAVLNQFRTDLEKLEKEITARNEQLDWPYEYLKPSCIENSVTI
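Hydroperoxide product was detected by ferrous iron/xylenol orange as the 573 to 405 nm absorbance ratio. Arachidonic acid at 40 uM (final) was turned over for 30 min at room temperature by 150 nM human 12hLO, pH 7.0 Hepes buffer, after 15 min compound preincubation.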
DT40 TDP1 no CPT – qHTS for Inhibitors of human tyrosyl-DNA phosphodiesterase 1 (TDP1): qHTS in cells in absence of CPT; DT40 Tdp1-/- hTDP1 cells, no CPT, ATP luminescence, 48 h; AID 686978, 2013; actives 15% (n = 420,000); Potency, µM (top dose mostly 46.2 µM), actives largely listed as inhibitors; further: nearly all actives have a fitted effect of over 55% in size
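Chicken DT40 Tdp1-/- cells complemented with human TDP1, screened without camptothecin (DMSO vehicle only), 400 cells/well. Compounds pin-transferred, cells incubated at 37 °C for at least 48 hr. Growth read as ATP-dependent luminescence (CellTiter-Glo, 30 min at RT).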
Numbers stand for hits; . = inactive; ? = inconclusive; / = no result given; [ ] = remark or other dose. An excerpt weighted towards active compounds, which were near 15% of everything screened. The call rests on the fitted dose curve; in most records, active means well fitted curve in the direction sought with a large enough effect; inconclusive means small, poorly fitted or top-dose-only effect, or another doubt; inactive means no such curve, though single readings can be large; an effect the other way counts as inactive or inconclusive.

SMILES	DT40 TDP1 CPT	VP16 counter	RORgamma inh	ELG1 repair inh	ALOX12 inh	DT40 TDP1 no CPT
Cc1cccc(C)c1NC(=O)C(c1ccncc1)n1c(=O)c(-c2cc3ccccc3[nH]2)nc2ccccc21 (stereo not drawn)	12µM	/	/	/	?	21µM
CCC1=Nc2cc(C(=O)NCc3ccccc3Cl)ccc2Sc2ccc(C)cc21	5.2µM	/	/	/	.	3.3µM
CC(=O)c1ccc(N2CCN(Cc3nc(-c4cccs4)no3)CC2)c(F)c1	/	/	/	/	.	/
COc1ccc2[nH]c3c(=O)n(/N=C/[C@H]4C(C)C=C(C)CC4C)c(=O)[nH]c3c2c1 (stereo partly drawn)	18.4µM	.	.	?	?	16.4µM
CC(C)(C)NC(=O)COC(=O)c1ccc(NC(=O)CC#N)cc1	1.5µM	.	.	.	.	.
C=CCNC(=O)N[C@H]1C[C@@H](C(=O)N[C@@H](Cc2ccc(OC)cc2)C(N)=O)N(C(=O)CC(C)(C)C)C1	/	/	/	/	.	/
O=C(Cc1ccc(Cl)c(Cl)c1)Nc1ccccc1N1CCCC1	15µM	.	.	.	.	?
CCN(CC)CCCNC(=O)C(C)n1nc(C)c2sc3ccccc3c2c1=O (stereo not drawn)	.	.	.	.	.	.
CCCOc1ccccc1OCC(=O)Nc1ccc(S(=O)(=O)N2CCCC2)cc1	?	/	/	?	.	16µM
CC(C)C(=O)NCC12CCCC=C1N(C)C(=O)CC2 (stereo not drawn)	/	/	/	/	.	/
CC1(C)C(=O)NCCN1C(=O)CSc1nccc(-c2ccc(Br)cc2)n1	?	.	.	.	.	16µM
CCCC(C)C(=O)NCc1cccs1 (stereo not drawn)	/	/	/	/	.	/
CC(C)N(C(=O)Cn1cc(S(=O)(=O)Cc2ccc(Br)cc2)c2ccccc21)C(C)C	23µM	/	/	/	.	16µM
CC(=O)Nc1nc(C)nc(-c2ccccc2OC(C)=O)n1	.	.	.	.	.	.
CC(C)C(=O)N1Cc2ccccc2CC2(CCCCN2Cc2cccnc2)C1 (stereo not drawn)	/	/	/	/	.[6.33 µM]	/
O=C(CSCCO)Nc1ccc(C23CC4CC(CC(C4)C2)C3)cc1	.	8.9µM	.	?	.	?
CCOC(=O)[C@]12CCC=C1N(Cc1ccccc1)C(=O)[C@H](CC(=O)N1CCCCC1)C2	21µM	/	/	/	.	?
Cc1ccccc1CNC[C@H]1O[C@@H]2C[C@@H](CC(=O)NCc3nccn3C)O[C@@H]2[C@@H]1O	/	/	/	/	.	/
COc1cc(OC)cc(C(=O)N(C)CCCNC(=O)c2nc3ccccc3c(=O)[nH]2)c1	/	/	/	/	.	/
CC(C)(C)n1nnnc1CN(Cc1cccnc1)Cc1ccccc1Cl	.	.	.	.	?	?
COc1ccc(N2CCN(Cc3cc4c(cc3O)CCC4)CC2)cc1	25.9µM	.	.	.	.	20.6µM
Cc1c(S(=O)(=O)c2ccc(Br)cc2)nnn1-c1ccc(Br)cc1	/	/	/	/	.	/
Cc1ccc(SCCOc2ccccc2C=O)cc1	/	/	/	/	.	/
CCCCC(=O)NC(=S)Nc1cccc(NC(=O)c2ccccc2)c1	?	7.9µM	2.2µM	?	.	23µM
COc1cc(/C=N/Nc2nncn2/N=C/c2ccc(O)c(OC)c2)ccc1O	?	?	.	?	.	?
SMILES	DT40 TDP1 CPT	VP16 counter	RORgamma inh	ELG1 repair inh	ALOX12 inh	DT40 TDP1 no CPT
COc1cc(NC(=O)CC(c2cccs2)N2Cc3ccccc3C2=O)cc(OC)c1OC (stereo not drawn)	23µM	/	/	/	.	23µM
O=C1C2C3C=CC(C3)C2C(=O)N1CCN1CCN(Cc2ccc([N+](=O)[O-])cc2)CC1 (stereo not drawn)	?	.	?	?	.	16.4µM
CCOC(=O)CC1CCCCN1C(=O)c1ccc2oc(CCc3ccccc3)nc2c1 (stereo not drawn)	20.6µM	.	?	.	.	14.6µM
Cc1[nH]c2ccccc2c1C(=O)COc1cccc2ccccc12	/	/	/	/	.	/
CN1C(=O)CS(=O)(=O)C12CCN(C(=O)Cc1ccc(Cl)cc1)CC2	/	/	/	/	.	/
COc1ccc(C(C)(O)c2nc(-c3ccoc3)cs2)cc1 (stereo not drawn)	?	/	/	/	28µM	?
Cc1c(-c2ccccc2)oc2c(C(=O)OCC(=O)NC3CCC(C)CC3)cccc2c1=O (stereo not drawn)	/	/	/	/	.	/
CN(C(=O)C1CCN(S(=O)(=O)c2cccs2)CC1)C1CCCCC1	.	.	.	.	.	.
Cc1cc2nc(NC3=NCN(CCc4ccccc4)CN3)nc(C)c2cc1C	/	/	/	/	.	/
COC(=O)Cc1ccc(NC(=S)N2CCN(c3cc(Cl)ccc3C)CC2)cc1	?	?	13µM	?	?	?
COc1ccc(C2=C(Nc3ccc(F)cc3)c3ccccc3C2=O)cc1	?	.	.	.	.	?
CCN(CC)c1ccc(N)cc1	1.8µM	?	.	?	/	1.6µM
C=CCNC(=O)c1ccc(-c2nnc3ccc(NC(=O)C4CCC4)cn23)cc1	/	/	/	/	.	/
CCCc1nc2c3ccccc3ccn2c1Cc1ccccc1	18.4µM	/	/	/	?	20.6µM
CCC(C)NC(=O)c1sc2nc(C)c(C(=O)Nc3ccc(C)cc3C)c(-c3ccc(NC(C)=O)cc3)c2c1N (stereo not drawn)	21µM	/	/	/	.	?
Cc1cc(C)cc(NC2=C(c3ccccc3)C(=O)c3ccccc32)c1	20.6µM	/	/	/	?	?
Cc1ccc(S(=O)(=O)c2nnn(-c3cccc(Cl)c3)c2C)cc1	/	/	/	/	.	/
CCOC(=O)C1=C(CSCC(=O)OC)NC(=O)NC1c1cc(C)ccc1C (stereo not drawn)	.	?	.	.	.	.
COc1cc(C#N)ccc1OCc1ccc(OC(F)F)c(OC)c1	/	/	/	/	.	/
CCOC(=O)[C@]12CCCC=C1N(Cc1ccc(Cl)cc1Cl)C(=O)[C@H](CC(=O)NCc1cccs1)C2	?	/	/	/	.	?
O=C(CSc1nc2nc[nH]c2c(=O)[nH]1)NCc1ccc(F)cc1	/	/	/	/	.	/
c1ccc(CCNc2ncnc3ccccc23)cc1	0.517µM	0.562µM	1.12µM	?	.	0.651µM
COc1ccc(Cl)cc1NC(=O)c1nc2ccccc2nc1N1CCCCC1	/	/	/	/	.	/
COc1cc([C@@H]2c3cc4c(cc3C(O[C@@H]3O[C@@H]5COC(c6cccs6)O[C@H]5[C@H](O)[C@H]3O)C3COC(=O)[C@@H]32)OCO4)cc(OC)c1O (stereo partly drawn)	0.0116µM	/	/	/	/	0.013µM
Cc1ccc(Cn2c(=N)n(CC(=O)c3ccccc3)c3ccccc32)cc1	7.31µM	14.1µM	12.6µM	?	?	3.66µM
COCCNC(=O)/C(C#N)=C/c1ccc(O)c([N+](=O)[O-])c1	.	.	.	.	.	?
Cn1cnnc1SCC(=O)N1CCC(Cc2ccccc2)CC1	?	.	.	.	.	18µM

Screening data: PubChem BioAssay, National Center for Advancing Translational Sciences (NCATS)
